Only some compounds are listed: those with a hit (about 3.7% of all), similar ones and a draw of the others.
Mtb betalactam – beta-lactam sensitization of Mtb H37Rv, H37Rv; M. tuberculosis H37Rv growth with meropenem, percent inhibition; inhibition, % at 25 µM; actives 0.27% (n = 330,000);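 further: growth measured after seven days incubation then overnight dye step; 0% = bacteria only wells and 100% = bacteria with antibiotic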
FadD28 FP inh – inhibitors of FadD28 bisubstrate probe binding, primary screen, biochemical, fluorescence polarization, single point. Mycobacterium tuberculosis FadD28 fatty-acid-AMP ligase. inhibition, % at 12.5 µM. actives 0.22% (n = 360,000). AID 588549, 2011; in the data active means inhibition above about 8.5%, passing the limit was not always enough; inconclusive means no clear call, values can overlap the other calls
Rv3671c inh – Rv3671c serine protease inhibitors, primary screen, biochemical, fluorescence polarization, M. tuberculosis H37Rv; P9WHR9; inhibition, % at 5.96 µM; actives 0.048% (n = 320,000); in the data active means inhibition above about 38%;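 further: extracellular domain of Rv3671c used as enzyme; 0% = enzyme with DMSO and 100% = no enzyme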
Target sequence (P9WHR9 whole entry, looked up, the tested form may be a part): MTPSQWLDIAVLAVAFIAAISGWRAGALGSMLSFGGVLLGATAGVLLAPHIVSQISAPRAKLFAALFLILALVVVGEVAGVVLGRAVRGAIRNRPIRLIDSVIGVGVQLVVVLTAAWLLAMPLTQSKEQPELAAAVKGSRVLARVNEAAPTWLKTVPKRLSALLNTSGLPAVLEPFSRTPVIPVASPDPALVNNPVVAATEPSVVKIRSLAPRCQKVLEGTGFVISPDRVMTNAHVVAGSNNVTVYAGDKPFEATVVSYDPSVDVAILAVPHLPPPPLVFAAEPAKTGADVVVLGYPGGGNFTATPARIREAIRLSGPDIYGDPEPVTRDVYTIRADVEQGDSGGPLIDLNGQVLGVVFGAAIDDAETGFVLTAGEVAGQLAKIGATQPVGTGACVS
UGM FP inh – M. tuberculosis UGM enzyme inhibitors, primary screen, biochemical, fluorescence polarization, single point; UDP-galactopyranose mutase (Mycobacterium tuberculosis (strain ATCC 25618 / H37Rv)), …; purified UGM, fluorescence polarization probe displacement; inhibition, % at 10 µM; actives 0.06% (n = 320,000); AID 504406, 2011; in the data active means inhibition above about 10%, passing the limit was not always enough; inconclusive means no clear call, values can overlap the other calls
GDH-TPI counter-1 – GDH-TPI coupling enzyme inhibitors, primary screen, artefact control for M. tuberculosis FBA inhibitor project, biochemical, absorbance, full deck. GDH-TPI coupled enzyme counterscreen, NADH absorbance. actives 1.2% (n = 360,000). inhibition, % at 4.8 µM; in the data active means inhibition above about 30%;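 further: 0% = DMSO wells and 100% = wells lacking the enzyme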
Mtb FBA inh – Mtb FBA enzyme inhibitors, primary screen, biochemical, fluorescence, strain H37Rv | AID 588726, 2011 | Fructose-bisphosphate aldolase (Mycobacterium tuberculosis (strain ATCC 25618 / H37Rv)), … | purified M. tuberculosis FBA, fluorescence read-out | inhibition, % at 1 µM | actives 2.3% (n = 360,000); in the data active means inhibition above about 27%;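 further: 0% = vehicle and 100% = reference inhibitor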
Mtb FBA inh conf – M. tuberculosis aldolase blockers, biochemical, fluorescence, strain H37Rv, confirmation; shares compounds with Mtb FBA inh; purified M. tuberculosis FBA, fluorescence read-out; inhibition, % at 1 µM; actives 78% (n = 5,600); AID 651616, 2012; in the data active means inhibition above about 27%;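 further: 0% = vehicle wells and 100% = reference inhibitor wells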
GDH-TPI counter-2 – GDH-TPI coupling enzyme inhibitors, artefact control for M. tuberculosis FBA inhibitor project, biochemical, fluorescence, high throughput; shares compounds with Mtb FBA inh; GDH-TPI coupled enzyme counterscreen; inhibition, % at 1 µM; actives 81% (n = 5,600); in the data active means inhibition above about 10%
GDH-TPI DR – GDH-TPI coupling enzyme inhibitors, dose response, artefact control for M. tuberculosis FBA inhibitor project, biochemical, fluorescence, IC50; shares compounds with Mtb FBA inh; GDH-TPI coupled enzyme assay, artifact counterscreen; IC50, µM; actives 79% (n = 170)
* hit, by the source's call; ? = inconclusive; / = no result shown; + = active, no number. Unless noted, how the calls were made is not given here.

SMILES	Mtb betalactam	FadD28 FP inh	Rv3671c inh	UGM FP inh	GDH-TPI counter-1	Mtb FBA inh	Mtb FBA inh conf	GDH-TPI counter-2	others
COc1ccc2c(CN3CCCC3)cc(=O)oc2c1	/	-3	/	/	/	36*	10	-1	GDH-TPI DR=5.1*
CCOCCCN=Cc1c(O)n(Cc2ccccc2)c(=O)[nH]c1=O	-9	-4	-6	-1	-3	-1	/	/
COc1ccc2c(CC(=O)O)cc(=O)oc2c1	-2	-1	-9	-2	12	66*	+	+
O=C(OCC(=O)N(CCc1ccccc1)Cc1ccccc1)c1ccccc1NCCO	4	-5	8	-1	-8	66*	164*	106*
COc1ccc(-c2nc3ncnn3cc2C)cc1F	-7	0	5	1	-4	73*	+	+
CC1(C)CN(c2ccc(Br)cc2)C(=O)[C@H]1CC(=O)Nc1ccccc1	/	-4	/	/	0	-3	/	/
Cc1ccccc1-c1nc2ccccc2[nH]1	17	0	5	2	9	6	/	/
Cc1ccc([C@H]2C[C@H](O)[C@@H](n3cc(COC(=O)c4ccccc4)nn3)CN2Cc2cccs2)cc1	/	-4	/	/	-7	-1	/	/
COc1ccc2cc(C#CC3=CC(=O)C[C@H](c4ccc(F)cc4)C3)ccc2c1	/	1	/	/	10	7	/	/
COC(=O)C1=CN(Cc2ccc(OC)cc2)C=C(C(=O)OC)C1c1cccs1	-3	-7	2	3	-2	71*	7	7
COCCN(CCOC)Cc1cc(=O)oc2ccccc12	/	0	/	/	/	3	/	/
Cc1ccc(NC(=O)/C(=C\c2ccc([N+](=O)[O-])cc2)NC(=O)c2ccccc2)cc1	65	0	-28	-1	20	-4	/	/
COc1cccc(NC(=O)N(C)C[C@H]2Oc3ncc(Br)cc3C(=O)N([C@H](C)CO)C[C@H]2C)c1	/	-1	/	/	10	2	/	/
COc1ccc2[nH]c(-c3cccc(F)c3)cc(=O)c2c1	-1	-2	-1	-2	3	41*	2	-4
Nc1ccn([C@@H]2O[C@H](CNS(=O)(=O)c3cc4ccccc4s3)[C@@H](O)[C@H]2O)c(=O)n1	/	-1	/	/	5	1	/	/
CN(C)/C=N/c1nc2nccc(-c3ccccc3)n2n1	-2	1	-3	1	11	52*	132*	106*
CC1(C(=O)NS(=O)(=O)c2ccc(Cl)cc2)CCN1C(=O)c1ccc(C2CCCCC2)cc1 (stereo not drawn)	/	1	/	/	3	5	/	/
COc1cccc(-c2ccc3c(c2)N(Cc2ccc(F)cc2)C(=O)C(C)S3)c1 (stereo not drawn)	/	-4	/	/	4	2	/	/
O=C(NN=Cc1cccc(O)c1O)c1ccccc1	/	0	/	/	/	1	/	/
CCS(=O)(=O)Nc1ccc(C2=NN(S(=O)(=O)CC)C(c3cccs3)C2)cc1 (stereo not drawn)	-5	-2	1	0	15	49*	147*	130*
COc1ccc(NC(=O)C(=S)NC2CCCCC2)cc1	-2	-1	1	1	-4	6	/	/
O=c1oc(Nc2cccc(F)c2)nc2ccccc12	6	-2	3	-2	-2	36*	96*	79*
CC(C)C(=O)Nc1cccc(-c2nc3ncccc3o2)c1	1	-1	7	0	7	35*	158*	125*
CC(C)[C@H](NC(=O)C1CC(=O)N(c2ccc3c(c2)OCCO3)C1)C(=O)NC1CCCC1 (stereo partly drawn)	-2	-1	-11	2	-3	96*	+	+
Cc1ccc2nc(-c3ccc4c(c3)OCCO4)cc(C(=O)O)c2c1	8	2	5	0	24	14	/	/
SMILES	Mtb betalactam	FadD28 FP inh	Rv3671c inh	UGM FP inh	GDH-TPI counter-1	Mtb FBA inh	Mtb FBA inh conf	GDH-TPI counter-2	others
COc1ccc(CNC(=O)C[C@H]2C[C@H](C(=O)N3CCCCC3)[C@@]3(C)c4[nH]c5cc(-c6ccco6)ccc5c4CCN3C2=O)cc1OC	/	-1	/	/	10	28*	79*	56*
CCOc1ccccc1OCCCC(=O)ON=C(N)c1ccccc1	-5	-2	-20	-4	-1	-1	/	/
COc1ccc(-c2cc(NC=O)c3ncc(-c4cccc(C(=O)N(C)C)c4)n3c2)cn1	/	-2	/	/	14	3	/	/
CC1=CC2=NC(=O)CC(C)(C(=O)N(CC(=O)NC3CCCC3)c3ccccc3C)N2C=C1 (stereo not drawn)	0	0	0	-4	10	62*	+	+
O=C(NCCCN1CCOCC1)c1cc(-c2ccco2)nc2ccccc12	1	-2	8	2	16	89*	115*	75*
O=C(CCN1C(=O)C2C3C=CC(C3)C2C1=O)NC1CCCCC1 (stereo not drawn)	1	-2	5	0	10	8	/	/
CNC(=O)/C(C#N)=C/c1c(N2CCCCCC2)nc2c(C)cccn2c1=O	3	0	0	-1	7	28*	+	184*
Cc1cccn2c(=O)c3cc(C(=O)NCCC4=CCCCC4)n(C)c3nc12	5	-3	9	-1	6	12	/	/
Cc1ccccc1C(=O)Nc1ccc2c(c1)C(=O)NC2=O	-3	-1	-3	1	6	39*	0	2
Cc1ccc2c(c1)C(N1CCCC1=O)CC(c1ccco1)N2 (stereo not drawn)	-8	-2	-14	2	21	31*	6	-2
CCCCCn1c(=N)c(S(=O)(=O)c2ccc(Br)cc2)cc2c(=O)n3cccc(C)c3nc21	1	-3	-3	-1	-2	-1	/	/
CC(=O)NN1C(=O)c2ccccc2NC1c1ccccn1 (stereo not drawn)	3	-2	0	-1	0	27*	14	10	GDH-TPI DR=6*
CCCCNC(=O)C1(C)CCC(=O)N1c1cc(C(C)(C)C)nn1C (stereo not drawn)	/	-3	/	/	/	0	/	/
CC1(C)Cc2nc(N3CCCC3)c(C#N)cc2CO1	0	-2	-6	0	7	110*	66*	50*
COc1ccc(/C=N/NC(=O)c2ccc(Cl)cc2)cc1Cn1cc(Cl)cn1	-1	-1	-13	-2	11	0	/	/

Bioassay records (PubChem)
